Values joined by “and” are separate entries in the source; they are usually repeats but may differ in a detail not shown here. Equal entries are not always repeated. In all, about 5,500 compounds went through this assay and about 2,000 (36%) were called active. Another 18% or so got no clear call; they are omitted. Cut-off read from the data, not from the text of the source: active = normalized growth mostly below about 0.91 (no sharp cut-off); inconclusive = no clear call, values can overlap the other calls; inactive = mostly above about 0.92. The list shows a part of the results.
Assay: chemical genetic growth profiling, strain panel (AID 1159580);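 note: tested at 20 µM; growth read once vehicle control cultures reached saturation at 30 °C; 1 = growth at the plate median or of vehicle wells; lower values mean less growth of the strain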
Settings: S. cerevisiae deletion strains, growth OD

Measured: normalized growth

COc1cnc(NS(=O)(=O)c2ccc(N)cc2)nc1
inactive: locus YAL021C, strain ccr4, active compounds read low 1.01 | locus YAL026C, strain drs2, active compounds read low 1 | locus YAL030W, strain snc1, active compounds read low 1.01 | locus YBL061C, strain skt5, active compounds read low 0.994 | locus YBR009C, strain hhf1, active compounds read low 1.01 | locus YBR021W, strain FUR4, active compounds read low 1.02 | locus YBR023C, strain chs3, active compounds read low 0.998 | locus YBR171W, strain sec66, active compounds read low 0.993 | locus YBR229C, strain ROT2, active compounds read low 0.956 | locus YBR231C, strain swc5, active compounds read low 0.991 | locus YBR279W, strain paf1, active compounds read low 0.993 | locus YCL011C, strain gbp2, active compounds read low 1 | locus YCL016C, strain dcc1, active compounds read low 0.983 | locus YCL029C, strain bik1, active compounds read low 0.98 | locus YCL069W, strain vba3, active compounds read low 1 | locus YCR088W, strain abp1, active compounds read low 1 | locus YDL005C, strain med2, active compounds read low 0.997 | locus YDL035C, strain GPR1, active compounds read low 0.996 | locus YDL040C, strain nat1, active compounds read low 1 | locus YDL074C, strain BRE1, active compounds read low 0.988 | locus YDL101C, strain DUN1, active compounds read low 0.98 | locus YDL134C, strain PPH21, active compounds read low 1 | locus YDL185W, strain tfp1, active compounds read low 0.962 | locus YDL192W, strain arf1, active compounds read low 0.972 | locus YDR001C, strain nth1, active compounds read low 0.997 | locus YDR069C, strain doa4, active compounds read low 1.01 | locus YDR101C, strain arx1, active compounds read low 0.983 | locus YDR137W, strain rgp1, active compounds read low 0.996 | locus YDR159W, strain sac3, active compounds read low 0.92 | locus YDR162C, strain NBP2, active compounds read low 0.992 | locus YDR195W, strain ref2 0.984 | locus YDR297W, strain sur2, active compounds read low 1.01 | locus YDR318W, strain mcm21, active compounds read low 0.986 | locus YDR334W, strain swr1, active compounds read low 0.998 | locus YDR335W, strain msn5, active compounds read low 0.993 | locus YDR388W, active compounds read low 0.985 | locus YDR392W, strain spt3, active compounds read low 0.925 | locus YDR502C, strain sam2, active compounds read low 0.987 | locus YEL003W, strain gim4, active compounds read low 1 | locus YEL037C, strain rad23, active compounds read low 0.999 | locus YEL061C, strain CIN8 (second series), active compounds read low 1 | locus YEL061C, strain CIN8, active compounds read low 0.979 | locus YER015W, strain faa2, active compounds read low 1 | locus YER016W, strain bim1, active compounds read low 0.998 | locus YER110C, active compounds read low 0.969 | locus YER111C, strain swi4, active compounds read low 1.01 | locus YER155C, strain BEM2 (second series), active compounds read low 1.02 | locus YER155C, strain BEM2, active compounds read low 1 | locus YER167W, strain BCK2, active compounds read low 0.99 | locus YFR010W, strain ubp6, active compounds read low 0.989 | locus YGL078C, strain dbp3, active compounds read low 0.978 | locus YGL086W, strain mad1, active compounds read low 0.985 | locus YGL167C, strain pmr1, active compounds read low 0.993 | locus YGL173C, strain kem1, active compounds read low 1.01 | locus YGL227W, strain vid30, active compounds read low 1 | locus YGL240W, strain doc1, active compounds read low 0.994 | locus YGL248W, strain PDE1, active compounds read low 0.976 | locus YGL253W, strain hxk2, active compounds read low 0.994 | locus YGR135W, strain pre9, active compounds read low 0.988 | locus YGR229C, strain SMI1, active compounds read low 1.01 | locus YGR252W, strain gcn5, active compounds read low 0.949 | locus YHR013C, strain ard1, active compounds read low 1 | locus YHR027C, strain rpn1, active compounds read low 0.982 | locus YHR030C, strain SLT2, active compounds read low 1 and 0.997 | locus YHR079C, strain IRE1 (second series), active compounds read low 0.984 | locus YHR079C, strain IRE1, active compounds read low 0.989 | locus YHR094C, strain hxt1, active compounds read low 0.984 | locus YHR129C, strain ARP1, active compounds read low 0.997 | locus YHR142W, strain chs7, active compounds read low 1 | locus YHR200W, strain rpn10, active compounds read low 0.969 | locus YIL066C, strain RNR3, active compounds read low 0.978 | locus YIL073C, strain SPO22, active compounds read low 0.999 | locus YIL125W, strain kgd1, active compounds read low 0.974 | locus YIR030C, strain dcg1, active compounds read low 0.982 | locus YJL092W, strain hpr5, active compounds read low 1 | locus YJL095W, strain BCK1 (second series), active compounds read low 0.988 | locus YJL095W, strain BCK1, active compounds read low 0.983 and 1.01 | locus YJL115W, strain asf1, active compounds read low 0.993 | locus YJL129C, strain trk1, active compounds read low 0.986 | locus YJL134W, strain LCB3, active compounds read low 0.995 | locus YJL154C, strain vps35, active compounds read low 1 | locus YJL164C, strain tpk1, active compounds read low 0.981 | locus YJL166W, strain qcr8, active compounds read low 1.01 | locus YJL168C, strain set2, active compounds read low 0.982 | locus YJL187C, strain SWE1 (second series), active compounds read low 0.965 | locus YJR043C, strain POL32, active compounds read low 0.992 | locus YJR066W, strain TOR1, active compounds read low 0.934
